Molecules are shown by their SMILES. About 83,000 compounds went through this panel and 20% of them were active in at least one assay; those are over-represented in the sample as a whole.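 Single-concentration screen, 48 h exposure, 96-well plates. Endpoint: percent growth. Below 10 = active.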 Calls of active or inactive are those of the source.

This assay has as its system SK-MEL-28 melanoma. Description: NCI-60 one-dose screen, 48 h (100 = growth as untreated, 0 = no growth, -100 = all killed). Particulars: 10 µM unless noted. The protocol: Growth inhibition of the SK-MEL-28 human tumor cell line is measured as a screen for anti-cancer activity. Cells are grown in 96 well plates and exposed to the test compound for 48 hours. Compounds are tested at a single concentration, which is 10^-5 M for most compounds. The reported endpoint is percent growth (GI% or GIPRCNT), where numbers from 0 - 100% represent growth inhibition, and numbers from -100% - 0 represent cell death. For example, a value of 40 represents 60% growth inhibition. A value of 0 means no net growth occurred over the course of the experiment. A value of -40 indicates 40% of cells at the beginning of the experiment died by the end of the experiment. A value of -100 means all cells are dead at the end of the experiment.
NCI-60 Human Tumor Cell Lines Screen was performed using the standard one-dose NCI protocol, which is described in more detail at https://dtp.cancer.gov/discovery_development/nci-60/default.htm.
Compounds with GIPRCNT values below 10 were considered active. Activity score was based on GIPRCNT using the following formula: […]
Score is 0 for GIPRCNT values of 100 or above, 50 for GIPRCNT values of 0, and 100 for GIPRCNT values of -100.
Turning to `O=c1[nH]c([C@@H]2CCCN2)nc2c1oc1ccc(Cl)cc12`, the growth was 78.8% (inactive). For `ClCc1ccc(-c2ccc(Cn3cnc4nc(Cl)nc(Cl)c43)cc2)cc1`, the growth was 1.02% (active). In the case of `CO[C@H](C(=O)N[C@@H](CCCCNC(=O)OCc1ccccc1)C(=O)OC(C)(C)C)[C@@H]1Cc2cc3cc(OC4CC(OC5CC(O)C(O)C(C)O5)C(O)C(C)O4)c(C)c(O)c3c(O)c2C(=O)[C@H]1OC1CC(OC2CC(OC3CC(C)(O)C(O)C(C)O3)C(O)C(C)O2)C(O)C(C)O1` (stereo not given in full), the growth is -55.7% (active).

With `COc1ccc(Cl)c(Nc2nc3ccccc3nc2NS(=O)(=O)c2cccc(NC(=O)C(C)(C)N)c2)c1`, the growth is 53.1% (inactive).

With `OCCNC(=S)Nc1ccc(-c2nc(N3C[C@H]4CC[C@@H](C3)O4)c3cccn3n2)cc1`, the growth was -5.35% (active).

With `C/C(=C(/c1ccc(Cl)cc1)c1ccc(OCCN2CCCCCC2)cc1)c1ccccc1`, the growth was 88% (inactive). Consider `COC(=O)[C@]12CC[C@@H](C)[C@H](C)[C@@H]1C1=CC[C@@H]3[C@@]4(C)C[C@@H](OC(=O)/C=C/c5ccccc5)[C@H](O)[C@@](C)(CO)[C@@H]4[C@H](O)C[C@@]3(C)[C@]1(C)CC2`, for which the growth is 4.73% (active). The result for `O=c1[nH]ccc2c(S(=O)(=O)N3CCCNCC3)cccc12` reads 67% (inactive); that for `CC1(O)CCC(Nc2cc(-c3ccc(C(F)(F)F)cc3)c(C#N)c3nc4ccccc4n23)CC1` (stereo not given), 89.3% (inactive).

As for `COc1cc2cc(NCc3ccc(Cl)cc3)nc(C)c2cc1OC`, the growth was 29.9% (inactive).

Consider `COc1cc2c(c(OC)c1)C1c3ccccc3NC(=O)N1CC2` (stereo not given), for which the growth was 49.8% (inactive). For the molecule `COc1c(C(NC(=O)c2ccccc2)c2sccc2C)cc(Cl)c2cccnc12` (stereo not given), the growth is 114% (inactive). On to `COc1cc(C2CC(c3ccc(Cl)cc3)=NN2c2ccc(Cl)cc2)cc(OC)c1OC` (stereo not given), for which the growth is 96.1% (inactive). Turning to `C=CCC(=O)N[C@H](/C=C/C(=O)O)Cc1ccc(-c2cc(Cl)cc(Cl)c2)cc1`, the growth was 112% (inactive).

Take `CC#CC(=O)N1CCC[C@H]1c1nc(-c2ccc(C(=O)Nc3ccccn3)cc2)c2c(N)nccn12`: the growth was 88.3% (inactive). As for `O=C(Cn1ccnc1)Nc1ccc(-c2nc3ccccc3s2)cc1`, the growth was 105% (inactive).

On to `CO[C@H]1C[C@@H]2CC[C@@H](C)[C@@](O)(O2)C(=O)C(=O)N2CCCC[C@H]2C(=O)O[C@H]([C@H](C)C[C@@H]2CC[C@@H](O)[C@H](OC)C2)CC(=O)[C@H](C)/C=C(\C)[C@@H](O)[C@@H](OC)C(=O)[C@H](C)C[C@H](C)\C=C/C=C/C=C/1C`, for which the growth is 38.8% (inactive). In the case of `C=CC(=O)Nc1cccc(Oc2nc(Nc3ccc(N4CCN(C)CC4)cc3)nc3ccsc23)c1` it was -91.6% (active); in that of `Cc1ccc(NC(=O)Nc2ccc(Nc3ncnc4sc5c(c34)CCOC5)cc2)cc1Cl`, 111% (inactive). Regarding `Cc1nc(-c2cn3c(n2)-c2ccc(-c4cnn(C(C)(C)C(N)=O)c4)cc2OCC3)n(C(C)C)n1`, the growth is 9.16% (active). Consider `CCCCOc1nc2cc(Cl)ccc2cc1/C=C/c1cc(/C=C/c2cc3ccc(Cl)cc3nc2OCCCC)n(-c2ccccc2)n1`, for which the growth was 112% (inactive). With `O=C1/C(=C\c2cccc(OCCCCCOc3ccc(Cl)cc3)c2)N=C2SCCCN12`, the growth was 58.7% (inactive). The result for `O=C(NC[C@H](O)CO)c1ccncc1Nc1ccc(I)cc1F` reads -12.7% (active); that for `C=CCN(/C=C1/C(=O)O[C@H](COC)[C@@]2(C)C1=C(O)C(=O)C1=C2[C@H](OC(C)=O)C[C@]2(C)C(=O)CC[C@@H]12)CC=C`, 24.4% (inactive); that for `CCN1/C(=C/C=C/c2n(-c3ccccc3)c3ccc(-c4nc5ccccc5s4)cc3[n+]2CC)N(c2ccccc2)c2ccc(-c3nc4ccccc4s3)cc21`, -8.49% (active). The result for `c1cc(OCCN2CCCCC2)cc(-c2n[nH]c3ccc(-c4ncn[nH]4)cc23)c1` reads 46.5% (inactive); that for `C=CCN1C(=O)c2cccc3c(-c4ccc5c(c4)ncn5C4CCCCC4)ccc(c23)C1=O`, 76.7% (inactive); that for `COc1ccc(Br)cc1NC(=O)Nc1cccc2c1ccn2Cc1ccnc(N)c1`, 53.3% (inactive). Regarding `O=C1OCC2=C1C(c1cccc(F)c1)c1cc3c(cc1N2CCO)OCCO3` (stereo not given), the growth was 44.8% (inactive). The result for `CN1[C@@H]2CC[C@H]1/C(=C\c1ccccc1)C1=C2[C@@H](c2ccccc2)C(C#N)=C(N)O1` reads 104% (inactive); that for `O=C(N/N=C/c1ccc(Cl)cc1)c1cc(-c2cc3ccccc3o2)nn1-c1ccccc1`, 99.7% (inactive); that for `Cc1cc(C2(c3ccc(O)c(C)c3)OS(=O)(=O)c3ccccc32)ccc1O`, 113% (inactive). The result for `CCn1c(-c2nonc2N)nc2c(C#CC(C)(C)O)ncc(OC[C@H]3CCCNC3)c21` reads 45.8% (inactive); that for `CC(=O)OCCC/C(=C\c1ccc2ccccc2c1)[N+](=O)[O-]`, -91.1% (active); that for `COc1ccc(-c2ccc3ncc4c(c3c2)n(-c2ccc(N3CCNCC3)c(C(F)(F)F)c2)c(=O)n4C)cn1`, -76.6% (active). With `O=C(O)C1(Cc2cccc(Nc3nccs3)n2)CCC(Oc2cccc(Cl)c2F)CC1` (stereo not given), the growth was 88.4% (inactive).

On to `CCS(=O)(=O)N1CCN(c2ccc(Nc3ncc(C(N)=O)c(NC4CC4)n3)cc2)CC1`, for which the growth is 83.3% (inactive). In the case of `CNC(=O)CN1CCC(Oc2cc3c(Nc4cccc(Cl)c4F)ncnc3cc2OC)CC1` it was 91.7% (inactive); in that of `CC[C@H](Nc1ncnc2nc[nH]c12)c1nc2cccc(F)c2c(=O)n1-c1ccccc1`, 69.3% (inactive). `CCN(CCN(C)C)C(=O)CNCc1cc(C(N)=O)ccn1`: the growth was 110% (inactive).

Values taken from PubChem BioAssay (NCI).
